# PubChem BioAssay AID493169 (National Center for Advancing Translational Sciences (NCATS), 2011)
# Inconclusive results are not listed. The source made the active and inactive calls. Calls follow the shape of the dose curve; as a rule, active = well fitted inhibition curve with a large enough effect; inconclusive = small, poorly fitted or top-dose-only effect; inactive = flat fitted curve, though single readings scatter.
# Assay: CHOP2 Reporter Counterscreen Assay for Inhibitors of Ubiquitin-specific Protease USP2a;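 also: activated enterokinase alone at 50 pM in a cell-free format rather than USP2a or CHOP2; nearly all actives have a fitted effect of over 55% in size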
# Details: purified enterokinase, fluorogenic substrate, 485/531 nm; series mostly up to 38.3 µM; activity change, negative = inhibition: at the top concentration
# Method in brief: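 Fluorescence (485/531 nm) read 10 min after adding 25nM reporter substrate to 50 pM activated EK preincubated 30 min RT with compound; Tris pH 8.0/CaCl2/CHAPS buffer. Data normalized to buffer-alone inhibition; concentration-response curves fitted.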
# % is scaled to controls: 0 for no effect and ±100 for the full control effect; potency is read from the fitted curve at half-maximal effect.
SMILES,"activity change, negative = inhibition",Potency
COc1cccc(N2CCN(C(=O)CN(C)S(=O)(=O)c3ccc4c(c3)CCC(=O)N4)CC2)c1,8.91% (inactive),–
CC(=O)COc1ccc2c(-c3ccccc3)cc(=O)oc2c1,-0.186% (inactive),–
CC1CCN(c2ccc3c(c2)S(=O)(=O)c2cccc(C(=O)NC4CC4)c2C3=O)CC1,8.41% (inactive),–
CCOC(=O)COc1c(OC)cc(Cl)cc1C1Nc2ccccc2C(=O)N1c1ccccc1 (stereo not given),-2.56% (inactive),–
Cc1nc(NC(C)C)c2cnn(CCc3ccccc3)c2n1,-1.05% (inactive),–
COC(=O)c1[nH]c2ccc(C)cc2c1NC(=O)CN1CCCc2ccccc21,–,10 µM (active)
CC1CC(C)CN(C(=O)CSc2nnc(-c3ccc(Cl)cc3)o2)C1 (stereo not given),3.09% (inactive),–
O=C(NCCN1C(=O)CSC1=O)C1CC(=O)N(c2ccccc2)C1 (stereo not given),4.98% (inactive),–
Cc1csc(NC(=O)CCn2c(=O)sc3ccccc32)n1,2.39% (inactive),–
Cc1ccc(NC(=O)CCC(=O)OC(C)C(=O)c2ccccc2)cc1 (stereo not given),-2.47% (inactive),–
O=C(NC1CCCCC1)C(c1ccco1)N(Cc1ccco1)C(=O)c1ccco1 (stereo not given),-14.8% (inactive),–
COc1ccc(-n2c(SCC(=O)N3CCN(c4ccccc4)CC3)nc3c(c2=O)SCC3)cc1,-4.64% (inactive),–
COc1ccc(NC(=O)CSc2nc(O)cc(=O)n2-c2ccc(OC)cc2)cc1,-6.78% (inactive),–
CCCOc1ccc(/C=C2\SC(=S)N(CC3CCCO3)C2=O)cc1 (stereo not given),2.45% (inactive),–
Cc1cc(C(=O)NCc2ccco2)on1,-7.56% (inactive),–
O=C(NC(=S)N1CCCc2ccccc21)c1ccc([N+](=O)[O-])cc1,6.3% (inactive),–
Cc1nc2n(n1)CC(O)CS2 (stereo not given),1.03% (inactive),–
Cn1c(C(=O)NCCCN2CCN(c3ccccc3F)CC2)cc2c(=O)n(C)c3ccccc3c21,2.44% (inactive),–
CCCn1c(C)cc(C)c(C#N)c1=O,0.326% (inactive),–
COC(=O)c1ccccc1NC(=O)CSc1nc(O)cc(=O)n1C1CCCC1,-3.97% (inactive),–

SMILES,"activity change, negative = inhibition",Potency
O=C(NCCOC(=O)c1ccccc1C(=O)OCCNC(=O)c1cccnc1)c1cccnc1,-0.228% (inactive),–
CCCCC(CC)CN=C(N)NC(N)=NCCCCCCN=C(N)NC(N)=NCC(CC)CCCC (stereo not given),–,5.62 µM (active)
COc1ccc(/C=C\C(=O)O[C@@H]2C(O)C(O[C@@H]3OC(C)[C@H](O[C@@H]4OCC(O[C@H]5O[C@H](CO)[C@@H](O)C(O)C5O)C(O)C4O)C(O)C3O)[C@H](OC(=O)[C@]34CCC(C)(C)C[C@@H]3C3=CCC5[C@@]6(C)CC(O)C(O[C@@H]7OC(CO)C(O)[C@H](O)[C@H]7O)[C@@](C)(C(=O)O)C6CC[C@@]5(C)[C@]3(CO)CC4)O[C@H]2C)cc1 (stereo not given in full),-14.4% (inactive),–
Cc1sc2nc(CN3CCN(c4ccc(O)cc4)CC3)[nH]c(=O)c2c1C,0.0748% (inactive),–
O=C1CS/C(=C/C(=O)c2ccccc2)N1,0.0345% (inactive),–
Fc1ccc(-c2nnn(Cc3nc4ccccc4s3)n2)cc1,-0.729% (inactive),–
CCCn1nnc(NC(=O)c2cccc(OCC(C)C)c2)n1,2.56% (inactive),–
CCOC(=O)C1=CN(Cc2cccc(F)c2)S(=O)(=O)NC1c1ccc(Br)cc1F (stereo not given),-6.87% (inactive),–
O=C(OCc1nc2ccccc2[n+]([O-])c1C(=O)c1ccccc1)c1cccs1,1.84% (inactive),–
CCCCCCCCCS(=O)(=O)N/N=C/c1cccc([N+](=O)[O-])c1,-2.63% (inactive),–
COc1ccc(S(=O)(=O)N(C)CC(=O)Nc2cccc(C(C)=O)c2)cc1Cl,-1.62% (inactive),–
O=C(CC(C(=O)O)C1CCCO1)NCCc1ccc2c(c1)OCO2 (stereo not given),-1.81% (inactive),–
O=S(=O)(c1cc(Cl)ccc1Cl)N1CCNCC1,2.64% (inactive),–
CC1CCCC(N2CCN(C(=O)c3cccc(F)c3)CC2)C1 (stereo not given),-19% (inactive),–
Cc1onc(-c2ccccc2)c1C(=O)N1CCN(C)CC1,1.29% (inactive),–
Cc1cc2c(c(=O)n1CC1CCCO1)C(c1ccco1)C(C#N)=C(N)O2 (stereo not given),1.78% (inactive),–
O=C(CCSCc1ccc(Cl)cc1)NCCc1ccccc1,-0.319% (inactive),–
Nc1c(C(=O)NCC2CCCO2)sc2nc3c(c(-c4ccco4)c12)CC/C3=C\c1ccco1 (stereo not given),–,3.16 µM (active)
CCOc1ccc(-c2ccc(/C=C3/C(=N)N4C(C)=CSC4=NC3=O)o2)c([N+](=O)[O-])c1,-15.5% (inactive),–
COC(=O)c1c(N2C(=O)CCC2=O)sc2c1CCCC2,-0.467% (inactive),–
